Results as given in PubChem BioAssay AID686996 (Broad Institute, 2013).
“And” between values parts separate entries of the source, which are not always exact repeats. Equal entries are not always repeated. Hit rate of the full screen: of about 350,000 compounds, about 1,900 (0.54%) were called active.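 Rule for the calls: active = mean inhibition across replicates at least about 35%, with every replicate also reaching that limit (limit read from the data); inconclusive = only one of the two criteria met; inactive = neither criterion met.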 Only a selection was taken, and actives are over-represented in it overall. The source holds several records for some structures; these can differ, active in one and inactive in another.

molecular target: Caspase-6 (Homo sapiens) (UniProt P55212); assay: human caspase-6 inhibitors, primary screen, biochemical, VEID-R110 fluorescence, single point, set 2 (AID 686996); conditions: purified caspase-6, Z-VEID-R110 cleavage fluorescence; at 12.5 µM; stronger effect = higher value;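 note: 0% = median of neutral control wells and 100% = no fluorescence left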
Sequence (P55212 24-179 limits assumed): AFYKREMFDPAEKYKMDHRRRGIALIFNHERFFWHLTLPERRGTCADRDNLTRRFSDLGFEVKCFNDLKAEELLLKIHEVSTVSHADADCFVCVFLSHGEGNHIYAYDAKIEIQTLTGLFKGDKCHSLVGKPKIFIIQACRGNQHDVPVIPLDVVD
Sequence (P55212 194-293 limits assumed): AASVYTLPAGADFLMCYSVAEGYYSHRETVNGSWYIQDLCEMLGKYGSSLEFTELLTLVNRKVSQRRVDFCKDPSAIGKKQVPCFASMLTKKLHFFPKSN

Compound | inhibition
Cc1ccc(S(=O)(=O)N[C@H](CO)C(C)C)cc1 | 1.4% (inactive)
N#CC1=C(N)Oc2n[nH]c(CSc3ccccc3)c2C12C(=O)Nc1ccccc12 (configuration not stated) | 7.38% (inactive)
CCNC(=O)C[C@@H]1CC[C@H]2[C@@H](COc3ccc(NC(=O)NC(C)C)cc3C(=O)N2C)O1 | 0.619% (inactive)
Cc1ccc(S(=O)(=O)N/N=C(\c2ccccc2)C2CC2)cc1 | 8.02% (inactive)
N#CC1=C(N)Oc2cc(N)ccc2C1c1ccccc1 (configuration not stated) | 37% (active)
CC(C)NC(=O)Nc1ccc2c(c1)C(=O)N([C@@H](C)CO)C[C@H](C)[C@H](CN(C)C(=O)NC1CCCCC1)OCCCC[C@@H](C)O2 | 1.72% (inactive)
CCC(C)CN1C(=O)CN(S(C)(=O)=O)CC1(C)C(=O)Nc1ccc2c(c1)OCCO2 (configuration not stated) | 39.7% (active)
C[C@H](CO)N1C[C@H](C)[C@@H](CN(C)C(=O)Nc2ccc3c(c2)OCO3)OCCCC[C@H](C)Oc2ccc(NS(=O)(=O)c3cn(C)cn3)cc2C1=O | -1.24% (inactive)
COc1ccc(NS(=O)(=O)c2cccc3nsnc23)cc1Cl | -0.203% (inactive)
C[C@H](CO)N1C[C@H](C)[C@H](CN(C)CC2CCCC2)Oc2ncc(Br)cc2C1=O | 0.088% (inactive)
C[C@@H]1CN([C@@H](C)CO)C(=O)c2cc(NC(=O)Nc3ccc4c(c3)OCO4)ccc2O[C@@H](C)CCCCO[C@@H]1CN(C)S(=O)(=O)c1cccs1 | -0.287% (inactive)
N#Cc1c(N2CCCCC2)nc(N)c2c(N)nc(SCC(=O)O)cc12 | 43.3% (active)
C[C@@H]1CCCCO[C@H](CN(C)C(=O)Cc2ccccc2)[C@H](C)CN([C@H](C)CO)C(=O)c2cc(NS(=O)(=O)c3cn(C)cn3)ccc2O1 | -3.5% (inactive)
C[C@@H]1CCCCO[C@H](CN(C)S(=O)(=O)c2ccc(Cl)cc2)[C@H](C)CN([C@H](C)CO)C(=O)c2cc(NC(=O)NC3CCCCC3)ccc2O1 | -2.73% (inactive)
C/C=C/c1ccc([C@H]2[C@@H](CO)N(C(C)=O)[C@H]2CNC(=O)c2ccncc2)cc1 | -0.501% (inactive)
CO/N=C(\C(=O)N[C@@H]1C(=O)N2C(C(=O)O)=C(COC(C)=O)CS[C@H]12)c1csc(N)n1 (stereo in doubt) | 13.9% (inactive) and 5.09% (inactive) and 37.7% (active)
O=C(OCC(=O)N1CCN(c2ccccc2)CC1)c1ccc([N+](=O)[O-])s1 | 22% (inactive)
